Screens deposited in PubChem BioAssay by National Center for Advancing Translational Sciences (NCATS).
Pf growth 96h – P. falciparum growth inhibition at 96 hours | P. falciparum luciferase reporter growth, 96 h | Potency, µM (doses to about 28.7 µM), for inactives: top-dose activity change, negative = inhibition, actives largely listed as inhibitors | 6.9% of 320,000 active | AID 504834; note: % is set by controls: 0 for no effect and ±100 for the full control effect
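P. falciparum expressing integrated firefly luciferase grown in erythrocytes (2% hematocrit, 0.05% parasitemia final) with compounds for 96 hours at 37 C, 5% CO2. Growth inhibition read as loss of luminescence after adding luciferase detection reagent.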
Pf growth 48h – inhibits P. falciparum growth in the first generation, 48 h; P. falciparum luciferase growth in erythrocytes, 48 h; Potency, µM (titrated, usually from 28.7 µM), for the others: at the top dose activity change, negative = inhibition, most hits filed as inhibitors; 5.9% of 310,000 active; note: % is set by controls: 0 for no effect and ±100 for the full control effect
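Read-out is firefly luciferase luminescence from an integrated reporter in P. falciparum, so falling signal marks reduced parasite growth. Infected erythrocytes were at 2% hematocrit and 0.1% parasitemia (final) in Albumax-supplemented RPMI 1640.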
SARS PLpro yeast – SARS-CoV PLP inhibition in yeast | S. cerevisiae expressing SARS-CoV PLpro, growth rescue | Potency, µM (highest dose often 32.9 µM), without a hit: at the top dose activity, positive = growth rescue, hits mostly activators | 0.19% of 330,000 active | AID 485353; calls by dose curve; note: 0% is about no effect; nearly all actives have a fitted effect of over 55% in size
AMA1 RON2 block – inhibitors of Plasmodium falciparum AMA1-RON2 interaction | AlphaScreen AMA1-biotinylated RON2 peptide binding | Potency, µM (doses to about 58.2 µM), for inactives: at the highest dose activity change, negative = inhibition, usual class: inhibitors | 0.2% of 360,000 active | AID 720542;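 note: 0% = vehicle wells and -100% = peptide control; nearly all actives have a fitted effect of over 45% in size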
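AMA1 (3D7) with his tag at 25 nM final met compounds first, then biotinylated RON2 peptide at 25 nM; detection used donor plus acceptor beads, 10 µg/mL apiece, read by AlphaScreen after 30 min at room temperature.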
Numbers without * were called inactive; i = inactive; u = inconclusive; x = no result shown; [ ] = remark or other dose. Rows were chosen to be rich in hits. Some 9.4% of all compounds tested hit in one or more screens of this group. Unless noted, calls come from the whole dose curve; as a rule, active = well fitted curve in the direction sought with a large enough effect; inconclusive = small, poorly fitted or top-dose-only effect, or another doubt; inactive = no such curve, though single readings can be large; an effect the other way counts as inactive or inconclusive. Potency is the fitted concentration of half-maximal effect.

SMILES	Pf growth 96h	Pf growth 48h	SARS PLpro yeast	AMA1 RON2 block
O=C(CN1CCN(c2ccccn2)CC1)Nc1ccc2ccccc2c1	35.6%	-14.4%	-23.2%	4.5%
C[n+]1ccc(/C=C/c2ccccc2O)c2ccccc21	u	10.4µM*	0.6%	-4.9%
CN1CCCN(C(=O)CC2(CC(=O)O)CCCCC2)CC1	-2.8%	-4.5%	2.0%	-5.5%
CCOC(=O)C(NC(=O)c1ccccc1Cl)(Nc1ccc(C)c(C)c1)C(F)(F)F (centres undefined)	1.7%	u	-1.0%	16.4%
COc1cccc(NC(=O)CCC2CCN(C(=O)c3cccc(NC(C)=O)c3)CC2)c1	23.0%	-29.4%	0.3%	13.3%
C/C(=N\NC(=O)C(C)Oc1ccc([N+](=O)[O-])cc1)c1ccccn1 (centres undefined)	2.08µM*	u	-2.4%	-68.2%
COc1cc(/C=N/NC(=O)C23CC4CC(CC(C4)C2)C3)cc(Br)c1O	-21.1%	7.5%	4.4%	25.8%
CC(C)(C)C(=O)NC1CC2CCCC(C1)N2C(=O)Nc1ccccc1 (centres undefined)	u	u	u	-13.9%
CCN(CC)S(=O)(=O)c1ccc(N2CCCCC2)c(C(=O)Nc2ccccc2N2CCOCC2)c1	4.15µM*	x	u	-11.0%
Cc1ccc2nsnc2c1N(S(C)(=O)=O)S(C)(=O)=O	15.9%	-0.2%	6.2%	-2.9%
COc1ccc(Cn2c(=O)c3[nH]cnc3n(-c3ccc(C)cc3)c2=O)cc1	2.33µM*	u	-1.7%	6.2%
O=C(c1ccc(Cl)cc1)N1CCN(C(=O)C2CCCCC2)CC1	5.86µM*	8.3%	11.8%	-7.0%
CCCCCC(=O)NNC(=S)NC(C)=O	70.6%	u	0.5%	0.3%
CCC(C)N(CC(=O)Nc1cccc(C)c1C)C(=O)CCl (centres undefined)	3.7µM*	u	-1.0%	11.3%
CCOC(=O)C(C)n1cnc2c(nnn2Cc2ccc(Cl)cc2)c1=O (centres undefined)	8.28µM*	x	8.3%	5.8%
O=C(O)[C@@H]1CCCC[C@@H]1C(=O)N1CCc2ccccc2C1CN1C(=O)c2ccccc2C1=O (some centres undefined)	-23.1%	x	4.8%	7.7%
CCOc1ccc(NC(=O)C2CCC(CNc3c(N4CCC(C)CC4)c(=O)c3=O)CC2)cc1 (centres undefined)	2.33µM*	4.15µM*	0.9%	13.4%
CCOC(=O)c1sc(C)c2c1NC1(CCCCC1)NC2=O	x	15.8%	-0.6%	9.3%
O=C(c1ccc(-n2cncn2)c([N+](=O)[O-])c1)N1CCN(S(=O)(=O)c2ccc(Cl)cc2)CC1	4.65µM*	u	-5.0%	5.3%
Cc1nc2ccccc2c(=O)n1NC(=O)c1ccc(F)cc1Cl	9.28µM*	6.6%	-0.4%	-1.5%
CC1(C)CC2CC(C)(CN2S(=O)(=O)c2ccc(C(=O)Nc3cc(S(=O)(=O)N4CCOCC4)ccc3Cl)cc2)C1 (centres undefined)	2.62µM*	3.7µM*	-0.5%	14.7%
Cc1cc(C)c(COc2ccc(/C=N/n3c(C)n[nH]c3=S)cc2)c(C)c1	11.9%	11.7µM*	-38.3%	10.6%
COc1ccccc1C(=O)Nc1ccnn1C1CCN(C/C=C/c2ccc(F)cc2)CC1	-12.6%	11.7µM*	-2.5%	0.0%
CC(C)(C)NC(=S)N1CCC2CC1c1c(Cl)cccc12 (centres undefined)	x	x	x	12.6%
CCc1ccc2nc(SCC(=O)N3CC(=O)Nc4ccccc43)c(C#N)cc2c1	11.7µM*	-6.6%	7.7%	-6.4%
SMILES	Pf growth 96h	Pf growth 48h	SARS PLpro yeast	AMA1 RON2 block
C#CCOCCOCCOCCNc1nc(N2CCN(C(=O)CCCCCCCCCCNC(=O)[C@H](CCCCN)n3cc(C[C@@H](C)CC)nn3)CC2)nc(N2CCN(C(=O)CCCCCCCCCCNC(=O)[C@@H]([C@H](C)O)n3cc(C)nn3)CC2)n1	0.37µM*	2.08µM*	-15.6%	u
COc1ccc(Br)cc1CNC(=O)C1CCC(=O)N1C(C)C (centres undefined)	x	x	x	-3.1%
CCOC(=O)C1=C(C)OC(N)=C(C#N)C1c1cc2cc(C)ccc2nc1N1CCCCC1 (centres undefined)	470.9%	u	-20.3%	6.1%
CCN(C(=O)c1ccc2c(Cl)c3c(nc2c1)CCC3)c1ccc(C)c(C)c1	10.4µM*	u	-15.8%	-23.6%
CN(c1ccc(OCC(=O)Nc2ccccc2C(=O)O)cc1)S(=O)(=O)c1ccc(Cl)cc1	x	x	0.6%	7.7%
CCOC(=O)N1CCC(NC(=O)Cn2nc(-c3ccccc3)ccc2=O)CC1	9.28µM*	-5.5%	-0.7%	-2.1%
N#Cc1cnc(SCC(=O)N2CCCC2)nc1N	-11.7%	-10.7%	1.3%	-3.8%
CCCN1CCN(C(=O)CN2C(=O)CC(C)(C)S(=O)(=O)c3ccccc32)CC1	14.7µM*	-17.1%	9.4%	-17.9%
Cn1c(CN2CCN(C(=O)c3ccc(F)cc3)CC2)nc2cc([N+](=O)[O-])ccc21	13.1µM*	u	8.3%	-14.8%
COc1cccc(C2C(C#N)=C(N)N(N(C)C)C3=C2C(=O)CCC3)c1 (centres undefined)	-25.2%	0.0%	-1.3%	2.8%
Cc1nn2c(NCc3ccccn3)cc(C(C)C)nc2c1-c1ccccc1	1.65µM*	1.65µM*	0.7%	106.3%
O=C(O)c1ccccc1C(=O)c1ccc(N2CCCC2)c([N+](=O)[O-])c1	11.7µM*	-5.7%[1.15 µM]	-0.6%	19.3%
NS(=O)(=O)c1ccc(CCNC(=O)c2ccc3c(c2)OCCO3)cc1	-47.8%	-17.4%	3.7%	-8.8%
CC(=O)N/C(=N/c1nc(C)cc(C)n1)Nc1ccc(C)cc1C	26.0%	8.2%	-2.4%	9.7%
COC(=O)c1ccc(N2CCN(c3ccccc3)CC2)c(NC(=O)C2CC2)c1	u	u	-12.7%	1.8%
CCCc1cc(NCc2ccccn2)n2c(nc3ccccc32)c1C#N	9.3%	1.85µM*	-13.8%	23.1%
COc1cc2c(cc1OC)C(C)N(C(=O)c1cccc([N+](=O)[O-])c1)CC2 (centres undefined)	0.522µM*	-8.0%	-5.9%	-12.4%
Cc1nn(C)cc1NC(=O)CC12CC3CC(CC(C3)C1)C2	31.5%	6.9%	-6.6%	3.0%
Cc1csc(NC(=O)CSc2ccc(-c3ccccn3)nn2)n1	u	-16.8%	7.0%	31.6µM*
CCOc1ccccc1C(=O)NCC(=O)NNC(=O)c1cccs1	x	x	0.9%	22.7%
CCOC(=O)C1CCCN(C(=O)c2ccc(CNS(=O)(=O)c3ccc(C)cc3)cc2)C1 (centres undefined)	-7.6%	u	-1.7%	-15.4%
CCS(=O)(=O)N1CCC(C(=O)Nc2cc(Cl)ccc2O)CC1	31.7%	0.0%	-24.5%	5.9%
COCCN(CCOC)S(=O)(=O)c1ccc(C(=O)Nc2ccc([N+](=O)[O-])cc2OC)cc1	u	16.6%	0.7%	-10.7%
Cc1ccc(-c2cc(C(=O)NC3=NCCS3)c3ccccc3n2)cc1C	2.08µM*	u	-71.5%	0.4%[11.6 µM]
CC1CCCCN1C(=O)COc1ccc(S(=O)(=O)N2CCCC2)cc1[N+](=O)[O-] (centres undefined)	11.7µM*	-25.8%	-2.7%	-5.7%
Cn1c(-c2ccc(-c3ccccc3)cc2)c[nH]c1=S	u	5.22µM*	u	48.4%
O=C(/C=C/c1ccccc1O)c1ccccc1	x	x	x	-12.1%
CN1CCN(c2ccc([N+](=O)[O-])cc2NC(=O)c2ccccc2Cl)CC1	u	11.7µM*	4.4%	19.5%
CCOC(=O)N1CCC(NC(=O)c2cc(C(=O)Nc3cccc(C(F)(F)F)c3)ccc2CO)CC1	2.33µM*	-9.8%	-1.6%	2.1%
